Data: PubChem BioAssay AID1159580 (chemical genetic matrix, 2015)
Where “and” joins values, the source holds several entries; their conditions need not be identical. Equal values may be shown once. Screen size: about 5,500 compounds; about 2,000 (36%) were called active. Inconclusive results (about 18%) are left out. No stated cut-off is given here; in the data, active means normalized growth mostly below about 0.91 (no sharp cut-off); inconclusive means no clear call, values can overlap the other calls; inactive means mostly above about 0.92. The list shows a part of the results.

Experiment: chemical genetic growth profiling, strain panel (AID 1159580);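 further: tested at 20 µM; growth read once vehicle control cultures reached saturation at 30 °C; 1 = growth at the plate median or of vehicle wells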
Conditions: growth OD

Measured: normalized growth

COCCOC(=O)C1=C(C)NC(C)=C(C(=O)OC(C)C)C1c1cccc([N+](=O)[O-])c1 (stereo unspecified)
inactive: S. cerevisiae deletion strains, locus YJR075W, strain HOC1, stronger effect = lower value 1.01 | S. cerevisiae deletion strains, locus YKL009W, strain mrt4, stronger effect = lower value 0.967 | S. cerevisiae deletion strains, locus YKL068W, stronger effect = lower value 1 | S. cerevisiae deletion strains, locus YKL085W, strain MDH1 (second series), stronger effect = lower value 0.986 | S. cerevisiae deletion strains, locus YKL085W, strain MDH1, stronger effect = lower value 0.986 | S. cerevisiae deletion strains, locus YKL160W, strain elf1, stronger effect = lower value 1.02 | S. cerevisiae deletion strains, locus YKL190W, strain CNB1, stronger effect = lower value 0.997 | S. cerevisiae deletion strains, locus YKR001C, strain vps1, stronger effect = lower value 1.01 | S. cerevisiae deletion strains, locus YKR026C, strain gcn3, stronger effect = lower value 1.01 | S. cerevisiae deletion strains, locus YKR091W, strain srl3, stronger effect = lower value 0.995 | S. cerevisiae deletion strains, locus YLL001W, strain dnm1, stronger effect = lower value 1.01 | S. cerevisiae deletion strains, locus YLL026W, stronger effect = lower value 1 | S. cerevisiae deletion strains, locus YLL041C, strain sdh2, stronger effect = lower value 1.01 | S. cerevisiae deletion strains, locus YLR027C, strain aat2, stronger effect = lower value 1 | S. cerevisiae deletion strains, locus YLR039C, strain RIC1, stronger effect = lower value 1.02 | S. cerevisiae deletion strains, locus YLR058C, strain SHM2, stronger effect = lower value 1 | S. cerevisiae deletion strains, locus YLR102C, strain apc9, stronger effect = lower value 1.02 | S. cerevisiae deletion strains, locus YLR113W, strain HOG1, stronger effect = lower value 0.954 | S. cerevisiae deletion strains, locus YLR221C, strain rsa3, stronger effect = lower value 1 | S. cerevisiae deletion strains, locus YLR258W, strain gsy2, stronger effect = lower value 1.01 | S. cerevisiae deletion strains, locus YLR262C, strain YPT6 (second series), stronger effect = lower value 0.988 | S. cerevisiae deletion strains, locus YLR262C, strain YPT6, stronger effect = lower value 1.05 | S. cerevisiae deletion strains, locus YLR268W, strain sec22, stronger effect = lower value 0.993 | S. cerevisiae deletion strains, locus YLR320W, strain mms22, stronger effect = lower value 0.984 | S. cerevisiae deletion strains, locus YLR330W, strain CHS5, stronger effect = lower value 1.01 | S. cerevisiae deletion strains, locus YLR342W, strain FKS1 (second series), stronger effect = lower value 1.01 | S. cerevisiae deletion strains, locus YLR342W, strain FKS1, stronger effect = lower value 1.02 | S. cerevisiae deletion strains, locus YLR357W, strain rsc2, stronger effect = lower value 1.02 | S. cerevisiae deletion strains, locus YLR370C, strain arc18, stronger effect = lower value 1 | S. cerevisiae deletion strains, locus YLR371W, strain rom2, stronger effect = lower value 1.01 | S. cerevisiae deletion strains, locus YLR384C, strain iki3, stronger effect = lower value 1.02 | S. cerevisiae deletion strains, locus YLR418C, strain cdc73, stronger effect = lower value 0.974 | S. cerevisiae deletion strains, locus YML016C, strain PPZ1, stronger effect = lower value 1 | S. cerevisiae deletion strains, locus YML032C, strain rad52, stronger effect = lower value 1.01 | S. cerevisiae deletion strains, locus YML120C, strain ndi1, stronger effect = lower value 1.03 | S. cerevisiae deletion strains, locus YML124C, strain tub3, stronger effect = lower value 1.01 | S. cerevisiae deletion strains, locus YMR058W, strain fet3, stronger effect = lower value 1.02 | S. cerevisiae deletion strains, locus YMR078C, strain ctf18, stronger effect = lower value 1.02 | S. cerevisiae deletion strains, locus YMR125W, strain sto1, stronger effect = lower value 1.06 | S. cerevisiae deletion strains, locus YMR129W, stronger effect = lower value 1.01 | S. cerevisiae deletion strains, locus YMR205C, strain PFK2, stronger effect = lower value 0.979 | S. cerevisiae deletion strains, locus YMR223W, strain ubp8, stronger effect = lower value 1.01 | S. cerevisiae deletion strains, locus YMR231W, strain pep5, stronger effect = lower value 1.01 | S. cerevisiae deletion strains, locus YMR263W, strain SAP30, stronger effect = lower value 1 and 1.01 | S. cerevisiae deletion strains, locus YMR307W, strain GAS1, stronger effect = lower value 1.02 and 1.01 | S. cerevisiae deletion strains, locus YNL067W, strain RPL9B, stronger effect = lower value 0.997 | S. cerevisiae deletion strains, locus YNL071W, strain lat1, stronger effect = lower value 0.998 | S. cerevisiae deletion strains, locus YNL128W, strain TEP1, stronger effect = lower value 1.01 | S. cerevisiae deletion strains, locus YNL153C, strain GIM3, stronger effect = lower value 1 | S. cerevisiae deletion strains, locus YNL175C, strain NOP13, stronger effect = lower value 0.962 | S. cerevisiae deletion strains, locus YNL183C, strain NPR1, stronger effect = lower value 0.93 | S. cerevisiae deletion strains, locus YNL197C, strain WHI3, stronger effect = lower value 0.99 | S. cerevisiae deletion strains, locus YNL209W, strain ssb2, stronger effect = lower value 1 | S. cerevisiae deletion strains, locus YNL224C, strain SQS1, stronger effect = lower value 1.01 | S. cerevisiae deletion strains, locus YNL233W, strain BNI4, stronger effect = lower value 1 | S. cerevisiae deletion strains, locus YNL248C, strain rpa49, stronger effect = lower value 1.03 | S. cerevisiae deletion strains, locus YNL250W, strain rad50, stronger effect = lower value 1.02 | S. cerevisiae deletion strains, locus YNL271C, strain bni1, stronger effect = lower value 1.01 | S. cerevisiae deletion strains, locus YNL298W, strain CLA4, stronger effect = lower value 1 | S. cerevisiae deletion strains, locus YNL307C, strain MCK1, stronger effect = lower value 1.01 | S. cerevisiae deletion strains, locus YNL322C, strain KRE1 (second series), stronger effect = lower value 1 | S. cerevisiae deletion strains, locus YNL322C, strain KRE1, stronger effect = lower value 1.01 | S. cerevisiae deletion strains, locus YNR049C, strain mso1, stronger effect = lower value 0.993 | S. cerevisiae deletion strains, locus YNR052C, strain pop2, stronger effect = lower value 1.01 | S. cerevisiae deletion strains, locus YOL006C, strain TOP1, stronger effect = lower value 1.01 | S. cerevisiae deletion strains, locus YOL012C, strain htz1 1.04 | S. cerevisiae deletion strains, locus YOL147C, strain pex11, stronger effect = lower value 1.01 | S. cerevisiae deletion strains, locus YOR001W, strain rrp6, stronger effect = lower value 1 | S. cerevisiae deletion strains, locus YOR061W, strain CKA2, stronger effect = lower value 0.999 | S. cerevisiae deletion strains, locus YOR069W, strain VPS5, stronger effect = lower value 1.01 | S. cerevisiae deletion strains, locus YOR070C, strain gyp1, stronger effect = lower value 1.02 | S. cerevisiae deletion strains, locus YOR080W, strain dia2, stronger effect = lower value 1.01 | S. cerevisiae deletion strains, locus YOR083W, strain WHI5 (second series), stronger effect = lower value 0.986 | S. cerevisiae deletion strains, locus YOR083W, strain WHI5, stronger effect = lower value 0.974 | S. cerevisiae deletion strains, locus YOR106W, strain vam3, stronger effect = lower value 1 | S. cerevisiae deletion strains, locus YOR136W, strain idh2, stronger effect = lower value 1.01 | S. cerevisiae deletion strains, locus YOR144C, strain elg1, stronger effect = lower value 1.01 | S. cerevisiae deletion strains, locus YOR184W, strain ser1, stronger effect = lower value 1.01 | S. cerevisiae deletion strains, locus YOR231W, strain MKK1, stronger effect = lower value 0.935 | S. cerevisiae deletion strains, locus YOR265W, strain rbl2, stronger effect = lower value 0.999 | S. cerevisiae deletion strains, locus YOR270C, strain vph1, stronger effect = lower value 0.92 | S. cerevisiae deletion strains, locus YOR290C, strain snf2, stronger effect = lower value 1.03 | S. cerevisiae deletion strains, locus YOR316C, strain cot1, stronger effect = lower value 1.01 | S. cerevisiae deletion strains, locus YPL051W, strain arl3, stronger effect = lower value 1.01 | S. cerevisiae deletion strains, locus YPL055C, strain LGE1, stronger effect = lower value 1 and 1.02 | S. cerevisiae deletion strains, locus YPL078C, strain atp4, stronger effect = lower value 1.03 | S. cerevisiae deletion strains, locus YPL106C, strain sse1, stronger effect = lower value 1.08 | S. cerevisiae deletion strains, locus YPL240C, strain hsp82, stronger effect = lower value 1.02 | S. cerevisiae deletion strains, locus YPL241C, strain CIN2, stronger effect = lower value 0.985 | S. cerevisiae deletion strains, locus YPL256C, strain CLN2, stronger effect = lower value 0.955 | S. cerevisiae deletion strains, locus YPR119W, strain clb2, stronger effect = lower value 1.01 | S. cerevisiae deletion strains, locus YPR141C, strain kar3, stronger effect = lower value 1.02 | S. cerevisiae deletion strains, locus YPR163C, strain tif3, stronger effect = lower value 1.01 | S. cerevisiae deletion strains, locus YPR167C, strain met16, stronger effect = lower value 1.01 | S. cerevisiae deletion strains, strain wtn01, stronger effect = lower value 1 | S. cerevisiae strains, strain wild type, stronger effect = lower value 1
